The full ranking holds about 4,100 sequences; the median of “RBNS R-value (6-mer enrichment in protein-bound RNA vs input library)” is about 0.96, and the highest 2% start at about 2.4. The full list was thinned out, with the highest values kept by preference.
Test system: PyIESI-1 RRM domain (Plasmodium yoelii PY17X_0911200 aa 795-956, GST fusion)
Experiment: RBNS R-value (6-mer enrichment in protein-bound RNA vs input library) (ratio); higher = stronger binding preference; the methods of the paper give 50 / 100 / 500 nM protein instead
Protocol: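 RNA Bind-n-Seq: recombinant GST-tagged IESI-1 RRM domain was incubated at room temperature with a random 40-nt in vitro transcribed RNA library at 250, 500 or 1000 nM protein. Bound RNA was pulled down on glutathione beads and sequenced. R-value is the enrichment of each 6-mer in the bound RNA relative to the input library. Each 6-mer sits inside the random 40-mer context, not as an isolated oligo. Values are replicate 1 only.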

Sequence	RBNS R-value (protein concentration: 250 nM)	RBNS R-value (protein concentration: 500 nM)	RBNS R-value (protein concentration: 1000 nM)
UGCUCA	0.956	0.977	1
GUACUA	0.638	0.638	0.595
UGAUUA	6.31	5.88	6.3
GCCCUU	0.971	1.02	1.03
UAGUGG	0.775	0.827	0.76
UGAUAC	3.65	3.59	3.96
AAUUCU	1.06	1.05	1.06
AGUGUA	0.664	0.68	0.657
GCAAGC	0.92	0.933	0.931
CUGAAU	1.09	1.11	1.07
AGCUGA	1.72	1.68	1.68
AGCCUG	1.33	1.33	1.36
AGCCUU	0.931	0.961	0.982
CCAUUU	0.871	0.913	0.936
UAUGCG	0.859	0.856	0.873
GGUGAA	1	1.02	0.954
AAUUUU	1.02	1.02	1.06
CGUGAU	3.46	3.26	3.39
ACGAUG	2.5	2.46	2.59
UCCCAU	0.805	0.831	0.834
AAUUCA	0.88	0.882	0.917
GACAAC	1.09	1.07	1.07
AAUUUG	1.6	1.54	1.6

Sequence	RBNS R-value (protein concentration: 250 nM)	RBNS R-value (protein concentration: 500 nM)	RBNS R-value (protein concentration: 1000 nM)
CAAUCG	0.873	0.879	0.886
CAUGAG	0.978	0.984	0.979
GCUACU	0.838	0.861	0.829
GACAUG	1.52	1.48	1.5
GAUUGA	3.24	3.03	3.05
GAUAGC	2.53	2.39	2.48
UGUGAG	1.11	1.1	1.05
AUACCA	0.709	0.723	0.733
GUAAGU	0.66	0.682	0.638
CAUUUG	1.31	1.35	1.38
UCUUGC	1.12	1.17	1.18
UACUUC	0.69	0.719	0.702
UUCUUU	0.927	0.977	1
UUAUGC	0.736	0.778	0.779
CCUGAU	4.76	4.47	4.65
UGGAUC	0.876	0.876	0.852
AAUUAG	0.641	0.657	0.639
GAUAAU	1.7	1.73	1.86
UAGAUC	0.818	0.834	0.838
UGAUCA	2.37	2.38	2.64
GGUGAU	2.66	2.69	2.75
CUCUGA	1.97	1.91	1.94
UUAGCC	0.885	0.907	0.915

Sequence	RBNS R-value (protein concentration: 250 nM)	RBNS R-value (protein concentration: 500 nM)	RBNS R-value (protein concentration: 1000 nM)
UCUGAU	4.51	4.2	4.42
GGGCAC	1.06	1.04	1.06
UGAUGA	9.09	7.87	7.73
UGAUGU	7	6.29	6.39
CAUUAA	0.41	0.435	0.403
CGAUUU	2.59	2.56	2.71
GGGUUU	0.955	0.992	0.97
UCCUCG	0.965	0.991	0.988
UCCCAA	0.972	0.967	0.987
AUAUAA	0.522	0.55	0.539
AGCUCC	0.982	0.991	1
AUUUGC	1.82	1.76	1.77
CUAUUU	0.653	0.681	0.664
GAUGUG	3.46	3.14	3.14
UGCUUU	1.1	1.15	1.18
CGUGCU	0.967	0.973	0.954
CGGAGC	1.02	1.01	1
GAUUCG	2.64	2.49	2.51
GGAUAC	0.904	0.919	0.891
AUAAAA	0.85	0.843	0.844
AUCUGU	0.889	0.916	0.89
GCGCAG	1.01	1.03	1.03
AAUGUU	0.8	0.836	0.819

Sequence	RBNS R-value (protein concentration: 250 nM)	RBNS R-value (protein concentration: 500 nM)	RBNS R-value (protein concentration: 1000 nM)
AUUUAU	0.824	0.83	0.836
ACGCUG	1.14	1.13	1.13
ACGAAU	0.896	0.896	0.865
UAUUAC	0.487	0.514	0.489
ACUGCG	1.12	1.13	1.13
CGGUGA	1.36	1.39	1.35
AUUUGA	2.85	2.67	2.75
AACUUC	0.893	0.92	0.901
GGGCUU	1.01	1.02	1.01
UUUACC	0.764	0.778	0.794
AGUGAU	3.53	3.36	3.56
GGUGAG	0.98	0.993	0.943
ACCUCG	1.08	1.06	1.06
GGGUGU	0.909	0.99	0.941
GAUAGU	1.39	1.41	1.45
UUGAUU	7.23	6.65	6.84
UAUCAG	0.589	0.619	0.59
AUUGAG	1.23	1.24	1.21
GAUUUG	4.2	3.81	3.78
CUUAGA	0.933	0.948	0.93
UGUGAC	1.17	1.18	1.16
GGAUUG	1.22	1.22	1.15
CAUGCA	0.757	0.762	0.774

Sequence	RBNS R-value (protein concentration: 250 nM)	RBNS R-value (protein concentration: 500 nM)	RBNS R-value (protein concentration: 1000 nM)
GAUGAC	3.66	3.41	3.46
UGAUCG	1.64	1.68	1.74
UAAUGA	1.69	1.65	1.71
UACGGA	0.876	0.89	0.885
AAUGCU	0.903	0.932	0.944
UGAUCC	2.58	2.6	2.82
AUGAAG	1.53	1.51	1.47
UAGGAG	0.934	0.936	0.887
UGGGUA	0.987	1.02	0.989
AUGAGA	1.6	1.58	1.57
AAUUCC	1.12	1.09	1.12
GCUACG	0.896	0.915	0.905
AAUGUA	0.646	0.662	0.639
CAUGUC	0.705	0.722	0.733
UCAUUU	0.748	0.785	0.825
UCACCA	0.862	0.849	0.9
CUCACG	0.951	0.969	0.993
AUGAUA	4.79	4.63	5.14
GAUAGA	1.92	1.93	2
UUGACA	1.57	1.54	1.56
AAUGAG	1.03	1.07	1.04
GUGAUA	2.97	2.94	3.2
GGAUAG	0.94	0.954	0.908

Sequence	RBNS R-value (protein concentration: 250 nM)	RBNS R-value (protein concentration: 500 nM)	RBNS R-value (protein concentration: 1000 nM)
GAUGUA	2.51	2.41	2.52
AAUUGA	2.42	2.26	2.31
CGAUUA	1.73	1.79	1.94
CUGAUG	6.48	5.8	5.87
UAUGCA	0.689	0.714	0.705
AAAUGA	2.48	2.3	2.4
UAUACC	0.57	0.601	0.592
GAUUUA	2.58	2.52	2.7
AGUGAC	1.01	1.04	1.02
GCGAUG	2.65	2.56	2.65
AGAUCA	0.82	0.812	0.814
CGAUGU	2.03	2.04	2.13
CGAUUG	2.25	2.18	2.2
GGGCCG	1	1.01	0.999
UUGCAC	1.32	1.29	1.31
AUUAAC	0.87	0.859	0.881
GAUGGU	1.92	1.85	1.9
GGAGUU	0.958	0.98	0.948
GCAGUG	1.11	1.14	1.12
UCGUGG	0.808	0.811	0.782
GAAUCA	0.819	0.828	0.81
UAUGUC	0.642	0.672	0.661
AGAUUU	1.72	1.72	1.83

Sequence	RBNS R-value (protein concentration: 250 nM)	RBNS R-value (protein concentration: 500 nM)	RBNS R-value (protein concentration: 1000 nM)
GUCUGG	0.813	0.839	0.796
AGGAUC	0.785	0.788	0.757
AAUUUC	1.1	1.11	1.15
CAUGCU	0.844	0.875	0.883
CUGAUU	6.33	5.69	5.82
AGUCCU	0.811	0.839	0.826
AUAGUC	0.632	0.65	0.627
UUGAGU	1.03	1.07	1.03
AUGAUU	7.34	6.63	6.94
AGAUAC	1.02	1.09	1.09
CGAUUC	2.08	2.12	2.24
GAUGGC	3.56	3.12	3.1
CGAUGA	3.48	3.36	3.47
UCGGAA	0.911	0.907	0.87
GUGGCG	0.953	0.954	0.937
UACAGC	0.713	0.73	0.722
UGAUCU	2.74	2.75	2.93
CAAGGA	1	0.973	0.963
GCGAUU	2.19	2.21	2.28
GAUGUC	2.55	2.44	2.5
UAUGCC	0.797	0.84	0.861
CUGAUA	3.66	3.59	3.88
AAUUCG	1.08	1.08	1.08

Sequence	RBNS R-value (protein concentration: 250 nM)	RBNS R-value (protein concentration: 500 nM)	RBNS R-value (protein concentration: 1000 nM)
CGAAUG	1.41	1.37	1.35
CGUGAA	0.949	0.925	0.895
AUCCCU	0.892	0.921	0.934
GAUCGG	0.955	0.963	0.942
AUUUGG	1.56	1.52	1.53
UAUGAG	0.865	0.899	0.898
AAUGCG	0.941	0.968	0.97
GAUCAG	1.21	1.23	1.26
CACACU	0.829	0.834	0.839
CCUGAC	1.32	1.33	1.34
CGAUAA	1.27	1.33	1.41
CUGACC	1.23	1.22	1.27
UGUUUC	0.901	0.972	0.97
UGCGCU	1.27	1.25	1.26
CGAUCU	1.15	1.15	1.19
GAUGAG	3.25	3.07	3.06
CCGGUG	1.11	1.14	1.12
GUGGAG	0.967	0.977	0.96
GUCAAU	0.655	0.685	0.671
ACAUCG	0.752	0.777	0.749
AAUUGU	0.811	0.836	0.821
ACCCAG	1.32	1.27	1.32
GUAGUG	0.958	0.965	0.926

— the supplement of paper PMC13392028
